We go through 40 molecules from PubChem BioAssay (Tox21).

“And” between values parts separate entries of the source, which are not always exact repeats. Identical values can stand only once. Results filed as inconclusive are left out. Values without a mark were called inactive. The source made the active and inactive calls. Calls come from the whole dose curve; as a rule, active = well fitted cell-killing curve with a large enough effect in the repeat runs; inconclusive = weak or mixed curves, or effect the other way; inactive = flat fitted curve, though single readings scatter.
% is set by controls: 0 for no effect and ±100 for the full control effect; potency is the fitted concentration of half-maximal effect.

This experiment can be described thus: qHTS RealTime-Glo MT Cell Viability Assay in HEK293 cells - 16 hour (AID 1224872). For activity change, negative = cytotoxicity: top concentration of the series differs between compounds. Note: nearly all actives have a fitted effect of over 50% in size. As to conditions: RealTime-Glo luminescence; series mostly up to 76.8 µM; activity change, negative = cytotoxicity: at the top concentration. The source says:
National Center for Advancing Translational Sciences [NCATS]
NIH Chemical Genomics Center [NCGC]
U.S. Environmental Protection Agency [EPA]
National Institutes of Environmental Health Sciences [NIEHS]
National Toxicology Program [NTP]
U.S. Food and Drug Administration [FDA]
Measure of cell viability is critical in the cell-base assay. Analysis of cell viability is necessary for the characterization of cell responses to cytotoxic drugs and environmental stress. A RealTime-Glo MT Cell Viability Assay to monitor cell viability in real time of continues cell culture during 40 hours of compound treatment was used to screen Tox21 10K library compounds in Hek293 cells. The RealTime-Glo MT Cell Viability Assay is a nonlytic, homogeneous, bioluminescent method to measure cell viability in real time using a simple, plate-based method. The assay involves adding NanoLuc luciferase and a cell-permeant prosubstrate to cells in culture. Viable cells reduce the proprietary prosubstrate to generate a substrate for NanoLuc luciferase. This substrate diffuses from cells into the surrounding culture medium, where it is rapidly used by the NanoLuc Enzyme to produce a luminescent signal. The signal correlates with the number of viable cells, making the assay well suited for cytotoxicity studies.
Tox21 Assay Protocol Summary:
The mixture of Hek293 cell suspension and reagents were dispensed at 600cells/6 ul/well in 1536-well tissue culture treated black solid bottom plates using a Multidrop dispenser. After the assay plates were incubated at a 37 C/5% CO2 incubator for 5 hours, 23 nL of compounds dissolved in DMSO, positive and negative controls was transferred to the assay plate by a pintool work station. The plates were incubated at 37 C for 40 hours. The luminescence intensity were measured at 0h, 8h, 16h, 24h, 32h and 40h time points using ViewLux plate reader during compound treatment.
(In qHTS, concentration-response curves come from the screen itself.)
With `C=CC(=C)CCC=C(C)C`, the “activity change, negative = cytotoxicity” value is 2.52%.
Regarding `C=CC(=O)OCC(O)COc1ccccc1` (stereo not given), the “activity change, negative = cytotoxicity” value is -6.25%.
Turning to `CCN=c1cc2oc3cc(NCC)c(C)cc3c(-c3ccccc3C(=O)OCC)c-2cc1C`, the Potency is 8.68 µM (active) and 6.17 µM (active).
As for `O=S(O)O`, the activity change, negative = cytotoxicity is 5.35% [at 15.8 µM].
On the same count and under the same terms, the figure for `S=P(N1CC1)(N1CC1)N1CC1` is 3.77%; for `CO[Si](CCCNCCNCCN)(OC)OC` it is 3.17%.
Same read-out and setting: the figure for `C=CC(C)C#N` (stereo not given) is 4.19%.
On the same count and under the same terms, the figure for `Cc1cn[nH]c1` is 6.76% [at 35.3 µM].
For the molecule `C=CC(C)(CCC=C(C)C)OC(=O)/C=C/c1ccccc1` (stereo not given), the “activity change, negative = cytotoxicity” value was -12.3%.
Still for that read-out and setting: for `CC1(C)COCN1` the value was 1.2%.
Turning to `CN(C)c1ccc(N=Nc2ccccc2C(=O)O)cc1`, the “activity change, negative = cytotoxicity” value was 1.37%.
Same read-out and setting: for `O=c1cccc[nH]1` the value was 9.2%.
On the same count and under the same terms, the figure for `CCc1cccc(CC)c1NC(=O)C(=O)O` is 10.8%; for `CC(C)=C1CC[C@@H](C)CC1=O` it is 3.38%; for `CCCCCCCCC(C)=O` it is 14.6%.
Regarding `CC(C)(C)CC(C)(C)c1ccccc1O`, the Potency was 39.1 µM (active).
Take `CCc1cccc(C)c1`: the “activity change, negative = cytotoxicity” value was 0.498%.
Still for that read-out and setting: the figure for `CCCCOC(=O)C(C)CC` (stereo not given) is 1.32%; for `c1ccc(Sc2ccccc2)cc1` it is -0.0166%; for `CC[N+](CC)(CC)Cc1ccccc1` it is 6.68%.
Turning to `c1cc[nH]c1`, the “activity change, negative = cytotoxicity” value was 0.686%.
As to `CC1=CP(=O)(c2ccccc2)CC1` (stereo not given), the “activity change, negative = cytotoxicity” value is 4.86%.
`CC(C)CCOCCC(C)C`: the “activity change, negative = cytotoxicity” value was 7.78%.
Take `CCN(CC)CCNc1ccc(CO)c2sc3ccccc3c(=O)c12`: the Potency is 16.9 µM (active).
As for `Cc1cncc(C)c1`, the “activity change, negative = cytotoxicity” value is 1.32%.
As to `Cc1cc2c(C(C)C)c(O)c(O)c(C=O)c2c(O)c1-c1c(C)cc2c(C(C)C)c(O)c(O)c(C=O)c2c1O`, the Potency was 19 µM (active).
As for `Cc1c(C(=O)O)cccc1[N+](=O)[O-]`, the “activity change, negative = cytotoxicity” value is -6.25%.
On the same count and under the same terms, the figure for `COc1ccc(C#N)cc1` is -14.2%; for `CC(=O)Oc1ccc(C2(c3ccc(OC(C)=O)cc3)C(=O)Nc3ccccc32)cc1` it is 0.143% [at 35.3 µM].
For the molecule `CC1CCCNC1` (stereo not given), the “activity change, negative = cytotoxicity” value is -10.1%.
Same read-out and setting: the figure for `Cn1cnc2ncnc(N)c21` is 5.92% [at 35.3 µM].
Turning to `CC(=O)Nc1ccc(O)cc1`, the Potency entry is “inactive”.
Take `CC1(C)C(=O)N(CO)C(=O)N1CO`: the “activity change, negative = cytotoxicity” value is 5.6%.
With `CCCCCCOc1ccc(O)cc1`, the Potency is 0.0617 µM (active).
On to `Cn1cccc1`, for which the “activity change, negative = cytotoxicity” value was 7.69%.
As to `CCC(C)c1ccccc1` (stereo not given), the “activity change, negative = cytotoxicity” value is 5.2%.
On the same count and under the same terms, for `C/C=C/c1ccc(OC)c(OC)c1` the value was -19%; for `O=S(=O)(O)CCCN1CCOCC1`, 13.8%.
Turning to `NC1(c2ccc(-c3nc4ccn5c(=O)[nH]nc5c4cc3-c3ccccc3)cc2)CCC1`, the Potency is 6.01 µM (active).
As to `CC(=O)C=O`, the “activity change, negative = cytotoxicity” value was 5.79%.
